# In PubChem BioAssay:
# Values without a mark were called inactive. Calls of active or inactive are those of the source. How the calls were made is not given here.
# Tested on: Aerobactin synthetase IucA (Klebsiella pneumoniae hvKP1)
# Experiment: Biochemical IucA enzyme inhibition primary screen of the Spectrum library (AID 1346200);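 further: 100% = wells without compound and 0% = wells lacking enzyme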
# Conditions: malachite green pyrophosphate, A620, at 8 µM, stronger effect = lower value
row,Compound,activity remaining
1,COc1cc(OC)c2c(c1Cl)OC1(C2=O)C(O)=CC(=O)CC1C (centres undefined),107%
2,Nc1nc2ncc(=O)[nH]c2c(=O)[nH]1,121%
3,CCn1cc(C(=O)O)c(=O)c2cc(F)c(N3CCNCC3)nc21,91.3%
4,CO/N=C(/C(=O)NC1C(=O)N2C(C(=O)O)=C(COC(N)=O)CSC12)c1ccco1 (centres undefined),92.5%
5,CCCC(=O)Nc1ncnc2c1ncn2C1O[C@@H]2COP(=O)(O)O[C@H]2[C@H]1OC(=O)CCC (some centres undefined),107%
6,COc1cc(NS(C)(=O)=O)ccc1Cc1c2ccccc2nc2ccccc12,104%
7,CCCC1O[C@@H]2CC3C4CCC5=CC(=O)C=CC5(C)C4[C@@H](O)CC3(C)[C@]2(C(=O)CO)O1 (some centres undefined),115%
8,Nc1ccc(S(=O)(=O)Nc2nccs2)cc1,101%
9,OC/C=C/c1ccc(O)c(O)c1,81.7%
10,CC(C)(N=NC(C)(C)C(=N)N)C(=N)N,105%
11,Nc1ccc(S(=O)(=O)Nc2ccccn2)cc1,97.8%
12,COc1ccc(CN(CCN(C)C)c2ncccn2)cc1,120%
13,N[C@@H](Cc1cc(I)c(Oc2cc(I)c(O)c(I)c2)c(I)c1)C(=O)O,117%
14,COc1cccc2c1CCC1CC(=O)CC[C@]21C (some centres undefined),119%
15,CC1(C)C[C@@H](O)[C@]2(C)CC[C@]3(C)C(=CCC4[C@@]5(C)CC[C@H](O)[C@](C)(CO)C5CC[C@]43C)[C@@H]2C1 (some centres undefined),100%
16,O=C(O)[C@@H](S)[C@@H](S)C(=O)O,49.3% (active)
17,COC(=O)c1c(C)cc(OC)cc1O,98.9%
18,CC1C/C=C/C=C/C=C/C=C/C(O[C@@H]2O[C@H](C)[C@@H](O)[C@H](N)[C@@H]2O)CC2OC(O)(CC(O)CC3OC3/C=C/C(=O)O1)CC(O)C2C(=O)O (some centres undefined),118%
19,COC(=O)C1=CO[C@@H](O[C@@H]2O[C@H](CO)[C@@H](O)[C@H](O)[C@H]2O)[C@H]2C1C(=O)C[C@@H]2C (some centres undefined),112%
20,O=c1c(O)cccc2c([C@H]3Oc4cc(O)cc(O)c4C[C@@H]3O)cc(O)c(O)c12,99.4%
21,COC1=CC(=O)C=C(OC)C1=O,99.1%
22,O=c1cc(-c2ccccc2)oc2cc(O)c(O)c(O)c12,122%
23,OC(CCN1CCCCC1)(c1ccccc1)c1ccccc1,95.4%
24,CC(C)(O)CC[C@@H](O)[C@](C)(O)C1CC[C@@]2(O)C3=CC(=O)C4C[C@@H](O)[C@@H](O)C[C@]4(C)C3CC[C@]12C (some centres undefined),102%
